AI-2 QS modul: modulators of Vibrio harveyi AI-2 quorum sensing system; actives 0.4% (n = 300,000); AID 2094; activity change, % at 7.5 µM; Vibrio harveyi JMH597 AI-2 luminescence/OD600 ratio, 9 h; active compounds read low; strain lacks LuxN and CqsS sensors; 0 = neutral-control median; in the data active = activity change below about -75%, passing the limit was not always enough; inconclusive = no clear call, values can overlap the other calls;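 note: luminescence divided by OD600 gain over 9 h not by final OD600 alone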
HIF act: HIF pathway transcriptional activation; activation, % at 7.5 µM (by protocol); actives 0.32% (n = 300,000); U2OS HRE-luciferase reporter, luminescence; normalized: DMSO 0%, desferrioxamine 100%;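 active = mean activation of at least 10% of the iron chelator positive control signal, with at least half of replicates also reaching 10%; inconclusive = mean and replicate majority disagree about reaching 10%; inactive = mean and most replicates under 10%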
C2C12 statin: protects C2C12 myotubes from simvastatin toxicity; ATP luminescence, 48 h; scaled: DMSO 0, geranylgeraniol control 100; rescue of ATP level, % at 7.49 µM; actives 0.78% (n = 330,000);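 active = mean ATP rescue above about 67%, or every replicate alone reaching that limit, limit read from the data, passing the limit was not always enough; inconclusive = no clear call, values can overlap the other calls; inactive = mean under the limit and some replicate under it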;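 note: myotubes were challenged with 10 µM simvastatin during compound exposure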
PGC1a acetyl inh: PGC1a acetylation modulation, inhibitor mode. U2OS PGC1a acetylation, AlphaScreen anti-acetyl-lysine; with virally co-expressed GCN5 acetyltransferase. inhibition, % at 15.6 µM. actives 0.17% (n = 350,000). AID 651687;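 active = every replicate shows inhibition of at least 40%; inconclusive = mean inhibition at least 40% but some replicate below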;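 note: 0% = neutral control wells and 100% = positive control wells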
Rce1 inh: inhibitors of yeast Ras-converting enzyme | yeast membranes, quenched prenylated peptide cleavage fluorescence | calls only | actives 0.27% (n = 290,000) | AID 2563;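 active = fall in fluorescence gain of 50% or more versus controls, with final raw signal at or below 3038400; inconclusive = same 50% fall but final raw signal above 3038400; inactive = fall in fluorescence gain under 50%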;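 note: plate controls were neutral control wells for no effect and wells lacking membranes for full effect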
Target sequence (Q03530 whole entry, looked up): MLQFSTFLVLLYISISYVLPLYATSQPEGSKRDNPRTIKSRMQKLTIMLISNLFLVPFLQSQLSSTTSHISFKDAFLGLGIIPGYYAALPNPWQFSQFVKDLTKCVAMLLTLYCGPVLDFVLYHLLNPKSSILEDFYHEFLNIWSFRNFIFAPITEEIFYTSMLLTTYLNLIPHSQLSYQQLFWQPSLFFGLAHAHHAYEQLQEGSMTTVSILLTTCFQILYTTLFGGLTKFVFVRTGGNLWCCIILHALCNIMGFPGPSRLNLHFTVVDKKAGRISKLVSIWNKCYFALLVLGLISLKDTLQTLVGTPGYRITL
JMH597 growth rt: retest: blocks Vibrio harveyi JMH597 growth; shares compounds with AI-2 QS modul; OD600 absorbance, 9 h; lacks LuxN and CqsS sensors; growth inhibition, % at 7.5 µM; actives 1% (n = 750); AID 2726;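 active = every replicate shows growth inhibition above 50%; inconclusive = at least half, but not all, replicates pass that cutoff; inactive = fewer than half of replicates pass it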
BB721 lum counter: retest counter-screen: lowers luminescence of constitutive-QS Vibrio harveyi BB721; shares compounds with AI-2 QS modul; 9 h; inhibition, % at 7.5 µM; actives 95% (n = 750);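 active = inhibition above about 80% in every replicate, not just on average, limit read from the data; inconclusive = at least half of replicates past the limit, but not all; inactive = fewer than half of replicates past the limit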
BB721 growth rt: retest: blocks Vibrio harveyi BB721 growth | shares compounds with AI-2 QS modul | OD600 absorbance, 9 h | growth inhibition, % at 7.5 µM | actives 3% (n = 750);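 active = every replicate shows growth inhibition above 50%; inconclusive = at least half but not all replicates above 50% inhibition; inactive = under half of replicates above 50% inhibition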
AI-2 QS JMH597: Vibrio harveyi AI-2 signaling luminescence modulation – JMH597 strain, confirmation | shares compounds with AI-2 QS modul | Vibrio harveyi JMH597 AI-2 quorum sensing luminescence, 9 h; luxN and CqsS knockout, AI-2 only | inhibition, % at 7.5 µM | actives 97% (n = 750) | AID 2736;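 active = every replicate shows more than 75% inhibition of signal versus neutral control wells; inconclusive = half to three quarters of replicates exceed 75% inhibition; inactive = fewer than half of replicates exceed 75% inhibition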
The depositor's hits bear a star. This is a sample that favours compounds with a hit; in the whole collection about 1.3% have one here.

Cc1cccc(-n2c(C)nc3cc(C(=O)NCCN4CCOCC4)ccc32)c1 was read as C2C12 statin 7.1 and PGC1a acetyl inh 5.1.
COc1ccc(CNC(=O)Nc2ccccc2)cc1 was read as AI-2 QS modul -88.5*, HIF act 1.5, C2C12 statin 6.9, PGC1a acetyl inh 3.2, Rce1 inh inactive, JMH597 growth rt 4.9, BB721 lum counter 95.0*, BB721 growth rt 22.2 and AI-2 QS JMH597 95.6*.
C/C=C/c1ccc([C@@H]2[C@@H](CO)N3CCCCN(S(=O)(=O)c4cccs4)C[C@@H]23)cc1 was read as PGC1a acetyl inh -16.4.
Screening C[C@@H]1CN([C@H](C)CO)C(=O)c2cc(NC(=O)c3ccncc3)ccc2O[C@@H]1CN(C)C returned C2C12 statin -4.5 and PGC1a acetyl inh -2.9.
O=C(/C=C/c1cccs1)NCc1ccc2c(c1)OCO2 was read as AI-2 QS modul -90.3*, HIF act 1.8, C2C12 statin 11.7, Rce1 inh inactive, JMH597 growth rt -13.6, BB721 lum counter 94.7*, BB721 growth rt -9.8 and AI-2 QS JMH597 95.1*.
COc1ccc(CC(=O)Nc2ccc(S(=O)(=O)NCC3CCCO3)cc2)cc1 (configuration not stated) was read as AI-2 QS modul -92.7*, HIF act 0.0, C2C12 statin 16.8, PGC1a acetyl inh -5.2, Rce1 inh inactive, JMH597 growth rt 30.7, BB721 lum counter 99.4*, BB721 growth rt -33.6 and AI-2 QS JMH597 99.8*.
O=C(Nc1cccc(-c2nc3ccccc3[nH]2)c1)c1cccc(NC(=O)c2ccco2)c1 was read as AI-2 QS modul -2.6, HIF act -1.5, C2C12 statin -82.5, PGC1a acetyl inh -16.2 and Rce1 inh inactive.
For COc1ccc(CC(=O)O/N=C(\N)c2ccccn2)cc1 the results were AI-2 QS modul inconclusive, HIF act 0.3, Rce1 inh inactive, JMH597 growth rt 7.6, BB721 lum counter 84.4*, BB721 growth rt 3.0 and AI-2 QS JMH597 87.8*.
CC(=O)c1ccc(NC(=O)COC(=O)c2ccc(F)cc2F)cc1 was read as AI-2 QS modul -89.9*, HIF act 0.0, C2C12 statin 15.6, Rce1 inh inactive, JMH597 growth rt 14.0, BB721 lum counter 96.6*, BB721 growth rt -13.3 and AI-2 QS JMH597 98.0*.
`CN(C)C(=O)C[C@@H]1C=C[C@@H](NC(=O)C2CCOCC2)[C@@H](CO)O1` gave PGC1a acetyl inh 2.2.
Screening COC(=O)/C(=C\Nc1ccc(Oc2ccccc2OC(C)C)nc1)NC(=O)c1ccccc1 returned PGC1a acetyl inh 8.1.
`O=C(Nc1ccc(Cl)cc1)Nn1cnc2ccccc2c1=O` gave AI-2 QS modul -97.5*, HIF act 0.7, C2C12 statin -21.7, Rce1 inh inactive, JMH597 growth rt 1.5, BB721 lum counter 99.5*, BB721 growth rt -12.8 and AI-2 QS JMH597 99.6*.
For CCCN1CCC2(CC1)CN(Cc1ccccc1OC)[C@H](CO)c1c2c2ccc(OC)cc2n1C the results were PGC1a acetyl inh -6.7.
`COc1ccc(-c2ccc3n(c2=O)C[C@H]2[C@H](CO)[C@@H](C(=O)Nc4ccccc4)[C@@H]3N2C)cc1` gave C2C12 statin 10.7.
`Brc1ccc(CSc2nnc(-c3cccnc3)o2)cc1` gave AI-2 QS modul -94.2*, HIF act 0.2, Rce1 inh inactive, JMH597 growth rt 0.5, BB721 lum counter 98.4*, BB721 growth rt 0.0 and AI-2 QS JMH597 98.9*.
For Cc1ccc(-c2cc3nc(-c4ccccc4)cc(N4CCC5(CC4)OCCO5)n3n2)cc1 the results were AI-2 QS modul 17.7, HIF act -0.2, C2C12 statin 13.7, PGC1a acetyl inh 2.6 and Rce1 inh inactive.
C[C@@H](NC(=O)C[C@@H]1CC[C@@H](NC(=O)C2CCC2)[C@H](CO)O1)c1ccccc1 was read as C2C12 statin 7.8 and PGC1a acetyl inh 3.4.
For O=C(Nc1ccc(S(=O)(=O)N2CCCC2)cc1)C1COc2ccccc2O1 (configuration not stated) the results were AI-2 QS modul inconclusive, HIF act 0.4, C2C12 statin 2.6, Rce1 inh inactive, JMH597 growth rt 23.3, BB721 lum counter 92.8*, BB721 growth rt -23.0 and AI-2 QS JMH597 98.7*.
Screening O=C(/C=C/c1ccccc1Cl)Nn1cnc2ccccc2c1=O returned AI-2 QS modul -78.0*, HIF act -0.3, Rce1 inh inactive, JMH597 growth rt 19.1, BB721 lum counter 96.1*, BB721 growth rt 0.4 and AI-2 QS JMH597 97.7*.
Screening CCC(=O)N[C@@H]1CC[C@@H](CC(=O)OC)O[C@H]1CO returned C2C12 statin -2.3 and PGC1a acetyl inh 0.6.
For N#Cc1nc(-c2ccc(F)cc2)oc1NCc1ccccc1 the results were AI-2 QS modul -96.1*, HIF act 0.6, C2C12 statin 14.5, PGC1a acetyl inh 7.4, Rce1 inh inactive, JMH597 growth rt 20.4, BB721 lum counter 95.0*, BB721 growth rt 15.1 and AI-2 QS JMH597 96.9*.
For CCCN(C)C[C@H]1OCCCC[C@H](C)Oc2ccc(NS(=O)(=O)c3ccc(C)cc3)cc2C(=O)N([C@@H](C)CO)C[C@@H]1C the results were PGC1a acetyl inh -6.9.
O=C(NCC[C@H]1CC[C@H](NS(=O)(=O)c2cccc(Cl)c2)[C@H](CO)O1)c1cnccn1 was read as C2C12 statin 5.1 and PGC1a acetyl inh 17.8.
Screening COc1ccc(COC(=O)C2=C(C)NC(=O)NC2c2cc(OC)ccc2OC)cc1 (configuration not stated) returned AI-2 QS modul 9.0, HIF act 0.1, C2C12 statin 11.9, PGC1a acetyl inh 4.1 and Rce1 inh inactive.
Screening CN(C)S(=O)(=O)c1ccc(C(=O)Oc2ccccc2)cc1 returned AI-2 QS modul -79.8*, HIF act 0.0, C2C12 statin 3.0, PGC1a acetyl inh 13.3, Rce1 inh inactive, JMH597 growth rt 11.5, BB721 lum counter 90.6*, BB721 growth rt 39.3 and AI-2 QS JMH597 93.2*.
For Clc1ccc(CSc2nnc(-c3cccnc3)o2)cc1 the results were AI-2 QS modul -92.9*, HIF act 0.9, PGC1a acetyl inh 6.1, Rce1 inh inactive, JMH597 growth rt 27.3, BB721 lum counter 98.0*, BB721 growth rt 22.4 and AI-2 QS JMH597 98.6*.

Assay outcomes from PubChem BioAssay.
